Measurements from PubChem BioAssay.
The source made the active and inactive calls.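 Rule for the calls: active = inhibition above the hit cutoff set in the earlier primary screen (cut at about 27% in these data); inactive = the rest.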

Each compound was assayed against Protein phosphatase methylesterase 1 (Homo sapiens) (UniProt Q9Y570) (assay: human PME-1 methylesterase inhibition confirmation – biochemical, fluorescence polarization, FP-Rh probe, triplicate (AID 2171;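 note: 0% = enzyme with DMSO and 100% = wells lacking PME-1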)). Settings: recombinant PME-1, FP-Rh probe fluorescence polarization; at 5.9 µM; hits give high values.
Protein phosphatase methylesterase 1 (Homo sapiens), sequence (Q9Y570 whole entry, looked up): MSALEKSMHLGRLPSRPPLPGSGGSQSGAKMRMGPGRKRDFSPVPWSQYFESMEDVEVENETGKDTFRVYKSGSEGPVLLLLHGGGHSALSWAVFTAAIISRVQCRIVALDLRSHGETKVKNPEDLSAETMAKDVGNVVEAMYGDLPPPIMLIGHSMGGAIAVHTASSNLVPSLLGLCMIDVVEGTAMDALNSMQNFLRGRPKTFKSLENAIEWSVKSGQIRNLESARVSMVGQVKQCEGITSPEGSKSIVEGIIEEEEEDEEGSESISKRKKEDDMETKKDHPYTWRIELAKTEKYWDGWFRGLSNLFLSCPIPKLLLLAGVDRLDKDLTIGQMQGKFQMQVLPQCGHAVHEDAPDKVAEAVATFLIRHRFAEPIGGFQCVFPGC
For `CCn1c2ccccc2c2cc(NC(=O)c3ccccc3[N+](=O)[O-])ccc21`, the inhibition was 20.3% (inactive). `O=C(N/N=C/c1c[nH]c2ccccc12)c1cc(-c2cccc3ccccc23)n[nH]1` was tested, and the inhibition was 2.43% (inactive). For `CCCn1nc([N+](=O)[O-])c(C(C#N)c2nc3ccccc3o2)c(Cl)c1=O` (stereo not given), the inhibition was 36.5% (active). For `O=C(OCCOCCN=C1NS(=O)(=O)c2ccccc21)c1ccccc1Br`, the inhibition was 5.54% (inactive). In the case of `CC1=NC(=O)C(N=Nc2cccc(O)c2)N1c1ccccc1` (stereo not given), the inhibition is reported as 24.1% (inactive). For `Cc1nn(-c2ccccc2)c(Cl)c1/C=N/Nc1ccc(S(=O)(=O)Nc2ccccc2C(=O)O)cc1[N+](=O)[O-]`, the inhibition was 22.1% (inactive). `O=C(CSc1nnc(SCc2ccccc2Cl)s1)N/N=C/c1c[nH]c2ccccc12` was tested, and the inhibition was 19.3% (inactive). For `CN(C)c1ccc(NC(=O)Nc2ccc3snnc3c2)cc1`, the inhibition was 21% (inactive). `O=C(COC(=O)c1ccccc1Br)Nc1cc(S(=O)(=O)N2CCOCC2)ccc1N1CCCC1` was tested, and the inhibition was 52.1% (active). With `C/C(=N\Nc1ccc(C(=O)O)cc1)c1ccc2c(c1)Nc1ccccc1S2` the inhibition was 30.5% (active). In the case of `CN=c1scc(-c2cccs2)n1/N=C/c1ccc(O)c(O)c1O`, the inhibition is reported as 50.1% (active). With `COc1ccc(S(=O)(=O)N(C)C)cc1NC(=O)Cc1c[nH]c2ccccc12` the inhibition was 85% (active). For `COc1ccc(/C=C2\Sc3ccc(C(=O)N4CCN(Cc5ccccc5)CC4)cc3N(C)C2=O)cc1OC`, the inhibition was 46.9% (active). In the case of `COc1cccc(NC(=O)Nc2ccc3c(c2)N(C)C(=O)CS3)c1`, the inhibition is reported as 9.42% (inactive). `O=C(Nc1ccc2[nH]c(=S)sc2c1)Nc1ccccc1F` was tested, and the inhibition was 67.4% (active). `COc1ccc(NC(=S)NNc2ccc(S(=O)(=O)Nc3ccccc3C(=O)O)cc2[N+](=O)[O-])cc1` was tested, and the inhibition was 44.9% (active). With `Cc1ccc(NC(=O)CS(=O)CC(=O)Nc2ccccc2-c2ccc(C)o2)cc1` (stereo not given) the inhibition was 2.84% (inactive). In the case of `CCCC(=Nc1ccc(N)cc1)C1=C(O)C(C(=O)OC)C(C)(C)CC1=O` (stereo not given), the inhibition is reported as 4.48% (inactive). For `O=C(O)/C(CC(=O)c1ccc(Cl)cc1)=N/Nc1ccc([N+](=O)[O-])cc1[N+](=O)[O-]`, the inhibition was 42.7% (active). `Oc1ccc(Br)cc1-c1nc2cnccn2c1NC1CCCC1` was tested, and the inhibition was 21.4% (inactive). For `CCCC(=O)NC(c1ccccc1Cl)c1c(O)ccc2ccccc12` (stereo not given), the inhibition was 58.5% (active). With `COc1ccc(/C=N/Nc2nc3ccccc3o2)cc1O` the inhibition was 29.9% (active). In the case of `CCOC(=O)c1sc(N/N=C/c2cc(Br)c(O)c(OC)c2)nc1C`, the inhibition is reported as 21.6% (inactive). With `Cc1ccc2nc(-c3sc4nc(C)cc(C)c4c3N)[nH]c2c1` the inhibition was 18.2% (inactive). With `COc1ccc2c(c1)CC/C(=C\Nc1ccc3c(c1)OCO3)C2=O` the inhibition was 36.9% (active). In the case of `Cc1cccc(C)c1NS(=O)(=O)c1ccc(NC(=O)c2ccc(Cl)c([N+](=O)[O-])c2)cc1`, the inhibition is reported as -96.3% (inactive). With `Cc1cc(C)c(NC(=O)COC(=O)c2cccc3c2C(=O)c2ccccc2C3=O)c(C)c1` the inhibition was 42.1% (active). In the case of `CCOC(=O)Cc1csc(NC(=O)c2sc3nc4cc(C)ccc4cc3c2N)n1`, the inhibition is reported as 20.8% (inactive). For `COc1cc(OC)cc(C(=O)Oc2ccc(/C=N/Nc3nc4ccccc4s3)cc2OC)c1`, the inhibition was 24.3% (inactive). `CCc1cccc2cc3c(N)c(C(=O)Nc4ccc(S(=O)(=O)N5CCCC5)cc4)sc3nc12` was tested, and the inhibition was -1.66% (inactive). In the case of `c1cc2c3c(cccc3c1)NC1(CCC3(CC1)Nc1cccc4cccc(c14)N3)N2`, the inhibition is reported as 0.95% (inactive). For `CCC(=O)NC(c1ccccc1Cl)c1c(O)ccc2ccccc12` (stereo not given), the inhibition was 53.2% (active). For `CCCCCCCCCCCCCCCC[n+]1ccc(/C=N/O)cc1`, the inhibition was 60.4% (active). In the case of `O=C(NNc1c2ccccc2nc2ccccc12)c1ccccc1O`, the inhibition is reported as 65.5% (active). With `O=C(N/N=C/c1c[nH]c2ccccc12)c1ccc([N+](=O)[O-])cc1Cl` the inhibition was 20.6% (inactive). `CCOc1ccc(NC(=S)NNc2ccnc3cc(Cl)ccc23)cc1` was tested, and the inhibition was 28.3% (active). With `Nc1cc(Cl)nc(N/N=C/c2c(O)ccc3ccccc23)n1` the inhibition was 21.6% (inactive). `COc1cc(/C=C/c2ccc3cccc(O)c3n2)ccc1O` was tested, and the inhibition was 53.6% (active). For `CCOC(=O)C1=C(C)Nc2ccccc2N/C1=N\S(=O)(=O)c1cccc(Cl)c1`, the inhibition was 18.7% (inactive). With `CC(=O)c1c(C)n(-c2ccc(N(C)C)cc2)c2ccc(OCC(N)=O)cc12` the inhibition was 23.7% (inactive).
